Hits are enriched below; roughly 2.2% of the tested compounds scored in any of these assays.
LDHA block: inhibitors of human lactate dehydrogenase A. P00338. purified LDHA, NADH/diaphorase-resazurin fluorescence; stronger effect = lower value. activity change, % (values are at about 110 or 230 µM). actives 0.15% (n = 480,000). AID 1347041; in the data active = activity change below about -30%; inconclusive = mostly about -25% to -30%;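 note: plate controls were DMSO wells for no effect and wells without enzyme for full effect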
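Remaining NADH was detected by diaphorase (0.133 mg/mL) converting 37 µM resazurin to fluorescent resorufin, read at 0 and 20 minutes. The preceding 5-minute room-temperature reaction used 2 nM LDHA, 0.2 mM sodium pyruvate and 0.06 mM NADH at pH 7.4.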
IDH1 R132H inh: inhibitors of human mutant IDH1 R132H; O75874; IDH1-R132H enzyme, NADPH consumption, diaphorase/resazurin fluorescence; Potency, µM (series often up to 76.6 µM), inactives show at the highest dose activity change, negative = inhibition, usual class: inhibitors; actives 0.093% (n = 390,000); note: potency is the fitted concentration of half-maximal effect; % is set by controls: 0 for no effect and ±100 for the full control effect; nearly all actives have a fitted effect of over 65% in size
Target sequence (O75874 whole entry R132H, stated change not applied): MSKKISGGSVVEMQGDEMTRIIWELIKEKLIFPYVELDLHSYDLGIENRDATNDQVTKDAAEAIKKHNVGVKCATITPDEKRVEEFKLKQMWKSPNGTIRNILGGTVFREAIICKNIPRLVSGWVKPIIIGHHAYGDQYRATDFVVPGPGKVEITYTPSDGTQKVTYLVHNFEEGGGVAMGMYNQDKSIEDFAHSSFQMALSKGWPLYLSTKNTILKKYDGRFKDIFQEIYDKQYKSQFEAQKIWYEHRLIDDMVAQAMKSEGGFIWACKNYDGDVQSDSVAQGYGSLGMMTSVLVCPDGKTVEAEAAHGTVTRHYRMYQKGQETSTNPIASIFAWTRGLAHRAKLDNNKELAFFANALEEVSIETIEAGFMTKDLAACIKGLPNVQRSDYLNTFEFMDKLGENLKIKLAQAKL
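IDH1-R132H (0.5 ug/mL) preincubated 30 min with compound, then NADPH (0.016 mM) and alpha-KG (2 mM) added; 80 min at RT, pH 7.5. Remaining NADPH coupled via diaphorase/resazurin to fluorescence (540/590 nm); concentration-response curves normalized to no-enzyme control.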
ATXN2 expr inh: ATXN2 expression inhibition; HEK-293 ATXN2-luciferase reporter, luminescence, 24 h; Potency, µM (series often up to 57 µM), for inactives: top-dose activity change, negative = inhibition, hits mostly inhibitors; actives 0.72% (n = 360,000); AID 1745845; note: potency is the fitted concentration of half-maximal effect; % is set by controls: 0 for no effect and ±100 for the full control effect; nearly all actives have a fitted effect of over 55% in size
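ATXN2-luciferase reporter cells (luciferase flanked by upstream and downstream ATXN2 gene portions) were treated 24 h at 37 °C with compounds at up to 57 uM. SteadyGlo luminescence gave expression; GF-AFC fluorescence gave viability.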
ATXN viability: viability counter-screen for ATXN expression inhibitors. S2 cells (HEK-293 line with an ATXN2-luciferase reporter) viability, CellTiter-Fluor protease fluorescence, 24 h. Potency, µM (titrated, usually from 56.7 µM), actives largely listed as cytotoxic. actives 0.49% (n = 400,000); note: potency is the fitted concentration of half-maximal effect; nearly all actives have a fitted effect of over 40% in size
HepG2 tox: kills HepG2 cells in TGF-b inhibitor counter-screen. Potency, µM (titrated, usually from 46.1 µM), inactives show at the highest dose activity change, negative = cytotoxicity, actives largely listed as cytotoxic. actives 0.76% (n = 410,000). HepG2 CAGA-GFP viability, ATP luminescence, 18 h; note: potency is the fitted concentration of half-maximal effect
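CellTiter-Glo luminescence gave cytotoxicity after 18 hours at 37 degrees C. The cells were HepG2 CAGA-GFP in 1% FBS DMEM, stimulated with 500 pg/mL TGF-beta after compound addition. %Activity was normalised to no-cell wells (complete cell-killing) and DMSO (no toxicity), and curves were fitted and classified.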
TGFb SMAD3 inh: TGF-b pathway inhibition; actives 1.2% (n = 410,000); HepG2 CAGA-GFP TGF-b/SMAD3 reporter, GFP fluorescence, 18 h; TGF-beta stimulated, 500 pg/mL final; AID 588855; Potency, µM (series often up to 46.1 µM), without a hit: at the top dose activity, negative = inhibition, actives largely listed as inhibitors; note: potency is the fitted concentration of half-maximal effect; % is set by controls: 0 for no effect and ±100 for the full control effect; nearly all actives have a fitted effect of over 65% in size
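First, reporter cells (HEPG2 CAGA-GFP) rested 2 h at 37 degrees C. Next, compounds were pinned in and TGF-beta added to 500 pg/mL final. After 18 h, GFP was imaged per cell and summed per well.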
* marks the source's active call; other numbers are inactive results; i = inactive; ? = inconclusive; · = not tested or not shown; ! = not confirmed by another sample; [ ] = remark or other dose. Unless noted, calls come from the whole dose curve; as a rule, active = well fitted curve in the direction sought with a large enough effect; inconclusive = small, poorly fitted or top-dose-only effect, or another doubt; inactive = no such curve, though single readings can be large; an effect the other way counts as inactive or inconclusive.

SMILES | LDHA block | IDH1 R132H inh | ATXN2 expr inh | ATXN viability | HepG2 tox | TGFb SMAD3 inh
Fc1cccc(-c2nnn3c2nc(NCCc2ccccc2)c2ccccc23)c1 | 0.4 | -1.0% | 27.7% | i | -10.5% | -32.9%
COc1ccc(CNCC(O)(c2ccc(F)cc2)c2ccc(F)cc2)cc1OC | 0.2 | 3.2% | -25.9% | i | -40.9% | ?
O=C(Cn1c(=O)oc2cc(S(=O)(=O)N3CCCC3)ccc21)Nc1ccc(OC(F)(F)F)cc1 | -14.8 | 40.4% | · | · | -21.5% | 0.0%
CCSc1nn(CC(=O)Nc2cccc(CC)c2)c(N)c1S(=O)(=O)c1ccccc1 | -1.9 | -1.9% | ? | ? | -38.6% | 11.2µM*
CCOc1ccc(N2CC(c3nc4ccccc4n3CCCOc3ccccc3)CC2=O)cc1 (centres undefined) | 5.2 | 0.0% | ? | · | -7.9% | 11.2µM*
COC(=O)[C@]12CCC(C)(C)C[C@@H]1[C@@H]1C(=O)C=C3[C@@]4(C)C=C(C#N)C(=O)C(C)(C)[C@@H]4CC[C@@]3(C)[C@]1(C)CC2 | · | · | 1.72µM* | 2.51µM* | · | ·
c1ccc2c(c1)ccc1ccccc12 | -11.5 | 9.0% | -5.4% | i | -8.0% | -12.0%
O=C1c2cccc(O)c2C(=O)c2c(O)cccc21 | · | · | -9.0% | i | · | ·
c1ccc(-c2noc(-c3ccc4ccccc4c3)n2)nc1 | -4.1 | 2.9% | 2.24µM* | i | -57.5% | 0.0%
CCCC1=NN2C(=N)/C(=C\c3cc(C)n(Cc4ccccc4)c3C)C(=O)N=C2S1 | -9.3 | -15.8% | · | i | -27.3% | ?
COc1cccc(-c2nc(CS(=O)(=O)CC(=O)NCCc3ccccc3)c(C)o2)c1 | -10.3 | 8.9% | 6.3% | i | 4.6% | -0.8%
Cc1ccccc1NC(=O)c1c(NC(=O)c2ccccc2)sc2c1CCC2 | -3.0 | · | 14.8% | i | -0.7% | 1.5%
O=C(Nc1ccc(S(=O)(=O)N2CCCCC2)cc1)C1CCCO1 (centres undefined) | -9.1 | -2.5% | 4.2% | i | 2.1% | 2.7%
CC(C)c1ccc(NC(=O)CSc2nc(=O)n(Cc3cccnc3)c3c2CCC3)cc1 | 2.4 | 15.2% | -38.7% | i | -46.7% | 11.2µM*
O=C(Nc1cccc(Cl)c1)c1c(NC(=O)C(F)(F)F)sc2c1CCCC2 | ? | 19.1% | -44.9% | ? | 11.2µM* | ?
CCc1ccccc1NC(=O)Nc1ccc2c(c1)N(CC)C(=O)c1ccccc1S2 | 0.1 | 1.9% | · | · | -33.7% | 11.2µM*
O=C1/C(=C/c2ccccc2O)SC(=S)N1Cc1cccnc1 | -3.2 | -0.4% | 28.2µM* | 15.8µM* | -1.6% | ?
CNc1nc(N/N=C/c2cc3c(cc2[N+](=O)[O-])OCO3)nc(Nc2ccccc2)n1 | -15.4 | 3.5% | · | 28.2µM* | 15.8µM* | ?
C=C(C)C1CCC2(C(=O)O)CCC3(C)C(CCC4C5(C)C(C=O)C(O)C(C)(C)C5CCC43C)C12 (centres undefined) | -0.3 | -6.2% | ? | ? | -27.3% | 12.6µM*
CCN(CC)c1ccc(/C=N/N2CCN(Cc3ccccc3Cl)CC2)c(O)c1 | 2.9 | 12.8% | 13.4% | i | -4.2% | 1.7%
CN(C)c1ncc(C(=O)O)cn1 | -1.1 | 1.9% | -2.2% | i | -16.1% | 16.8%
CC(C)CCC(CCNCc1ccccn1)c1ccc(Cl)cc1 (centres undefined) | -12.5 | -5.0% | -37.5% | i | 20µM* | 0.0%
COC(=O)c1ccc2nc(-c3ccco3)c(Cc3ccc(OC)cc3C)n2c1 | -0.2 | · | -5.1% | ? | -30.7% | 12.6µM*
Cc1ccc(Cc2cnc(NC(=O)/C(C#N)=C/c3ccc(-c4ccc([N+](=O)[O-])cc4)o3)s2)cc1 | -7.4 | -2.9% | 15.8µM* | · | -8.4% | -4.8%
Cc1cc(C(=O)N/N=C/c2ccc([N+](=O)[O-])s2)n[nH]1 | 0.6 | 6.4% | 14.1µM* | ? | 17.8µM* | 11.2µM*
SMILES | LDHA block | IDH1 R132H inh | ATXN2 expr inh | ATXN viability | HepG2 tox | TGFb SMAD3 inh
Cc1ccc(S/C=C\C(=O)c2ccccc2)cc1 | 6.0 | -5.7% | ? | 22.4µM* | -9.3% | ?
Oc1ccccc1Nc1nc(NCc2ccccc2)c2ccccc2n1 | -6.4 | -13.0% | ? | i | -40.3% | 11.2µM*
COc1ccc2nc(NN=C(C)c3ccccn3)cc(C)c2c1 | 5.3 | 6.0% | ? | 7.52µM* | -55.5% | 1.12µM*
O=C(CSCC(=O)Nc1ccccc1)N/N=C/c1c(O)ccc2ccccc12 | 4.3 | 9.3% | 3.16µM* | i | -25.2% | 9.5%
COc1ccc(NC(=O)Nc2cccc3c2O[C@H](CN(C)C(=O)Nc2ccc(C(F)(F)F)cc2)[C@@H](C)CN([C@H](C)CO)C3=O)cc1 | 6.3 | 7.9% | 0.0% | ? | -4.8% | ?
CN(C)c1ccc(N=Nc2ccnc3ccccc23)cc1 | 1.9 | · | · | · | 16.1% | 7.7%
Cc1nc2c(OCc3ccc(C(F)(F)F)cc3)cccn2c1N(C)C(=O)CCC1CCCC1 | 4.4 | · | 31.6µM* | ? | -92.0% | ?
COc1ccc(CNC(=O)C/C(C)=N/NC(=O)COc2ccc(C)cc2Br)cc1 | 1.6 | 8.5% | -19.7% | i | -1.4% | ?
COc1cccc(OC)c1NC(=O)CN1CCN(C)CC1 | -32.1* | 16.2% | -4.3% | i | 1.6% | -4.0%
CCc1ccc(NS(=O)(=O)c2ccc3[nH]c4c(c3c2)CCCCCC4)cc1 | -3.9 | -10.4% | 11.0% | ? | -99.6% | ?
CC1CCN(C(=O)C(C)Sc2nc(-c3ccccc3)cc(C(F)(F)F)n2)CC1 (centres undefined) | 3.3 | 1.3% | -22.8% | i | 4.1% | 15.8µM*!
OCC[n+]1ccc(/C=C/c2c[nH]c3ccccc23)cc1 | 23.2 | 2.9% | -5.6% | i | -6.3% | 105.6%
CCCCOC(=O)c1ccc(NC(=O)c2ccc3c(c2)CCCN3S(C)(=O)=O)cc1 | -12.5 | 0.4% | 7.08µM* | ? | -31.2% | -9.8%
CC(C)c1ccccc1NC(=O)Nc1nc(C(N)Cc2ccc(C(F)(F)F)cc2)cs1 (centres undefined) | -16.3 | · | ? | · | 8.91µM* | 11.2µM*
CCN(CC)CCOc1ncnc2c1oc1ccccc12 | -1.9 | -0.9% | -4.3% | i | -2.8% | -4.4%
C[C@@H]1CN([C@H](C)CO)C(=O)Cc2cc(NC(=O)Nc3ccccc3)ccc2O[C@@H]1CN(C)Cc1ccc2c(c1)OCO2 | 4.4 | 0.2% | ? | ? | 17.8µM* | 15.8µM*
CC(NC(=O)c1cccs1)C12CC3CC(CC(C3)C1)C2 (centres undefined) | 7.7 | · | · | · | · | ·
CC(C)Oc1ccc(C(=O)NC2CCCCC2)cc1 | -4.4 | 7.1% | 45.8% | i | 2.7% | 0.0%
Cc1nnc(SCc2ccc(Cl)cc2)nc1/C=C/N(C)C | 0.0 | -3.1% | · | i | -28.3% | -20.4%
COc1ccc(-c2coc3cc(OCC(=O)N4CCN(C(C)=O)CC4)ccc3c2=O)cc1 | 9.3 | · | · | · | · | ·

Screens from PubChem.
